From PubChem BioAssay AID686979 (National Center for Advancing Translational Sciences (NCATS), 2013)
Values joined by “and” are separate entries in the source; they are usually repeats but may differ in a detail not shown here. Equal entries are not always repeated. Screen size: about 420,000 compounds; about 50,000 (12%) were called active. Another 26% or so got no clear call; they are omitted. This is one part of a sample in which actives are shown more often than they occur. The call rests on the fitted dose curve; in most records, active means well fitted inhibition curve with a large enough effect; inconclusive means small, poorly fitted or top-dose-only effect; inactive means flat fitted curve, though single readings scatter. A structure can be active in one record and inactive in another.

Test: qHTS for Inhibitors of human tyrosyl-DNA phosphodiesterase 1 (TDP1): qHTS in cells in presence of CPT; further: nearly all actives have a fitted effect of over 55% in size
Settings: chicken DT40 Tdp1-/-;hTDP1 cells + 20 nM CPT, ATP luminescence, 48 h; series mostly up to 46.2 µM; activity change, negative = growth inhibition: at the top concentration
In short: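 Chicken DT40 Tdp1-/- cells complemented with human TDP1, 400 cells/well, exposed to compounds plus 20 nM camptothecin for at least 48 h at 37 C; viability read as ATP content by CellTiter-Glo luminescence.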
On the % scale 0 is the no-effect control and ±100 the full control effect; potency means the concentration at half of the fitted maximal effect.

SMILES | Potency | activity change, negative = growth inhibition
COc1cc2c(cc1O)C(SC)=NC(C)(C)C2 | 25.9 µM (active) | 
COc1ccc(S(=O)(=O)N2CCCC(C(=O)N3CCN(C)CC3)C2)cc1C (configuration not stated) |  | -23.3% (inactive)
O=C(NNC(=O)C1CCCC1)c1ccc(F)cc1 |  | -1.66% (inactive)
COCCNc1ncnc2c1ncn2[C@H]1CN(CCN2CCOCC2)C[C@@H](CO)O1 |  | 6.48% (inactive)
O=C(N/N=C/c1c(Cl)[nH]c2ccccc12)c1sc2ccccc2c1Cl | 23.1 µM (active) | 
Cc1ccc(Cc2nnc(SCC(=O)Nc3ccccc3C)[nH]c2=O)cc1 |  | -17.9% (inactive)
Cc1ccc(N(CC(=O)NC2CCCCC2)C(=O)CCCC(=O)Nc2ccccn2)c(C)c1 |  | -6.89% (inactive)
COC(C[C@@H]1O[C@@H]1C(=O)[C@@H](C)OCc1ccccc1)OC |  | -25.6% (inactive)
COc1ccc(O)c(C(=O)c2cnc3c(c2)c(-c2ccc(F)cc2)c(C#N)c(=O)n3C)c1 |  | -34.5% (inactive)
Cc1ccc(NC(=O)C(CC(=O)O)C2CCCO2)c(C)c1 (configuration not stated) |  | -2.25% (inactive)
CCOC(=O)CSc1nc2c(c(=O)n(C)c(=O)n2C)n1Cc1ccccc1F |  | -17% (inactive)
COc1cccc(N(CC(=O)NCc2ccccc2)C(=O)CCC(=O)Nc2nccs2)c1 |  | -20.2% (inactive)
CCOC(=O)c1ccccc1NC(=O)c1sc2nc(-c3ccc(F)cc3)cn2c1C |  | 20% (inactive)
O=C(Nc1ccc(CN2CCOCC2)cc1)c1cc(Cl)ccc1Cl |  | -5.65% (inactive)
O=C1CCC(=O)N(c2ccccc2)N1 |  | 4.59% (inactive)
CCN(CC)c1ccc2cc(C(N)=O)/c(=N\NC(=O)c3ccncc3)oc2c1 | 16.4 µM (active) | 
CCOC(=O)c1cnc2[nH]c3ccccc3n2c1=O |  | 5.8% (inactive)
O=C(c1cccnc1NCc1ccccc1)N1CCOCC1 |  | -0.352% (inactive)
COc1cc([N+](=O)[O-])ccc1NC(=S)N1CCN(c2ccccn2)CC1 |  | -24.2% (inactive)
Cc1cccc(CSc2nnc(NC(=O)CSc3nnc(C)s3)s2)c1 |  | -20.9% (inactive)
CCOc1ccc(NC(=O)CSc2c3c(nc4ccccc24)CCCC3)cc1 | 16.4 µM (active) | 
Cc1cccc(C)c1NC(=O)CN1C(=O)C(C)Oc2ccccc21 (configuration not stated) |  | 5.54% (inactive)
COc1ccccc1OCCn1c(SCC(N)=O)nc2ccccc21 | inactive | 
CCOc1ccccc1NC(=O)CCc1ccc(C)o1 |  | 17% (inactive)
COc1ccccc1-n1ccnc(SCC(=O)NC2CCCCC2)c1=O |  | -22.8% (inactive)
COc1ccc(N/C=C(\C2OC(=O)c3ccccc32)[N+](=O)[O-])cc1 (configuration not stated) |  | -1.24% (inactive)

SMILES | Potency | activity change, negative = growth inhibition
O=C(CCCCCn1c(=O)[nH]c2ccccc2c1=O)NCCc1c[nH]c2ccccc12 |  | -24.7% (inactive)
Oc1ccc(N=Nc2nccs2)c(O)c1 | 10.3 µM (active) | 
O=C(O)C(c1cccs1)C1(O)CCCCC1 (configuration not stated) |  | -2.18% (inactive)
Cc1cccc(C)c1-n1nnnc1C1(C)CCC(=O)N1CCOc1ccccc1 (configuration not stated) |  | -22.9% (inactive)
Cc1cc(C)cc(NC(=O)CSc2oc(-c3ccccc3)nc2S(=O)(=O)c2ccc(Cl)cc2)c1 | 5.17 µM (active) | 
COc1ccc(S(=O)(=O)N2CCc3ccccc32)cc1C(=O)Nc1cc(S(C)(=O)=O)ccc1Cl | 9.2 µM (active) | 
CC(=O)N1c2ccccc2CC1C(=O)N1CCN(c2ccc(F)cc2)CC1 (configuration not stated) |  | -18.4% (inactive)
Cc1ccc(NC(=O)CSc2sc3c(O)cc(=O)[nH]c3c2C#N)cc1C |  | -2.41% (inactive)
CCCCCn1c(=O)c(C(=O)OCC)c(Cl)c2ccccc21 |  | -8.41% (inactive)
O=C(c1cccc(C(=O)N2CCN(c3ccc(F)cc3)CC2)c1)N1CCN(c2ccc(F)cc2)CC1 | 14.6 µM (active) | 
Brc1ccccc1C1N=C(c2ccccc2)NO1 (configuration not stated) |  | 9.11% (inactive)
CC(=O)n1c(C=Nc2ccccc2)c(O)c2ccccc21 |  | -0.272% (inactive)
COc1ccc(C(=O)NCc2nnc(SCC(=O)Nc3cccc(OC)c3)o2)cc1 |  | 16.7% (inactive)
CC(=O)Oc1cccc(C(=O)Nc2ccccc2NC(=O)c2cccc(OC(C)=O)c2)c1 |  | -13.8% (inactive)
COC(=O)c1ccc2ccccc2c1OC1OC(CO)C(O)C(O)C1NC(C)=O (configuration not stated) |  | -14.5% (inactive)
Cc1csc2nc(COC(=O)c3ccc(NC(=O)COc4ccccc4F)cc3)cc(=O)n12 | 18.4 µM (active) | 
COc1ccc(CCNC(=O)c2cnc3sc(N4CCCCCC4)nn3c2=O)cc1OC | 11.6 µM (active) | 
CCOC(=O)C1=C(C)N(C[C@@H]2CC[C@@H](Cc3ccc(-c4ccccc4)cc3)O2)C(=O)NC1c1ccc([N+](=O)[O-])cc1 (some centres not stated) | 23.1 µM (active) | 
Cc1ccsc1C(=O)OCC(=O)Nc1cccc(F)c1 |  | -4.82% (inactive)
N=C(N)SCc1cccc2ccccc12 | 18.4 µM (active) | 
CC1CCc2c(sc3nc4n(c(=O)c23)CCS4)C1 (configuration not stated) |  | -28.3% (inactive)
Cc1ccc(S(=O)(=O)N2CCOCC2)cc1C(=O)NC(=S)N(Cc1ccccc1)C(C)C |  | 6.11% (inactive)
O=S(=O)(c1ccc(Br)c2ccccc12)N1CCOCC1 |  | 5.94% (inactive)
CC(C)=CCC/C(C)=C/C(=O)O |  | -5.06% (inactive)
CCc1cccc(NC(=O)COC(=O)C2CCN(c3ccc(C(F)(F)F)cn3)CC2)c1 |  | 0.109% (inactive)
CCOc1ccc(NC(=O)Cn2cc(C(=O)c3ccc(C)cc3)c(=O)c3cc4c(cc32)OCCO4)cc1 |  | -10.7% (inactive)

SMILES | Potency | activity change, negative = growth inhibition
CC1=NNC(=O)C1Cc1c(Cl)cccc1Cl (configuration not stated) |  | 7.71% (inactive)
CC(C)C(NS(=O)(=O)c1cccs1)C(=O)Nc1nc(C(C)(C)C)cs1 (configuration not stated) | 16.4 µM (active) | 
O=C(c1cccc(Br)c1)N1CCN(C2=NS(=O)(=O)c3ccccc32)CC1 |  | 3.46% (inactive)
O=C(CS(=O)(=O)c1cn(Cc2cccc(F)c2)c2ccccc12)N1CCCCC1 |  | -23.9% (inactive)
CCOC(=O)c1c(NC(=O)c2ccc(Br)o2)sc2c1CCCC2 |  | -18.8% (inactive)
CSc1sc(C)cc1C1C(C#N)=C(N)N(c2cccnc2)C2=C1C(=O)CCC2 (configuration not stated) | 11.6 µM (active) | 
Cc1nnsc1C(=O)NCc1c(F)cccc1Cl |  | -1.82% (inactive)
CC(=O)Nc1ccc(OC(=O)COc2ccc(Br)cc2)cc1 |  | 1.47% (inactive)
O=C(NCc1cccnc1)C12CC3CC(CC(C3)C1)C2 |  | -4.95% (inactive)
CCCS(=O)(=O)N1CCC(n2c(C(F)(F)F)nc3cccnc32)CC1 | 3.66 µM (active) | 
Oc1cccc(CCc2ccccn2)c1 |  | -10.9% (inactive)
Cc1cc(=O)n2nc(N3CCC(C(=O)Nc4c(F)c(F)c(F)c(F)c4F)CC3)sc2n1 |  | 5.78% (inactive)
CCCCN(C)c1nnc(NC(=O)Nc2ccc(Br)c(C)c2)s1 |  | -27.6% (inactive)
O=C1CSC(=S)N1c1ccc(Cl)c(Cl)c1 |  | -13.3% (inactive)
CCOc1ccc(-c2nc(N)ncc2-c2ccccc2OC)c(O)c1 | 20.6 µM (active) | 
CC1(C)CN(c2ccc(-c3ccnc4ncnn34)cc2)C1=O |  | -8.25% (inactive)
CC1(c2ccccc2)NC(=O)N(CC(=O)Nc2cc(Cl)ccc2N2CCOCC2)C1=O (configuration not stated) |  | -0.724% (inactive)
Cc1cccc(-n2ccnc2SCC(=O)Nc2cccc3ccccc23)c1C | 23.1 µM (active) | 
O=C(NC1CC(=O)N(c2ccc(Cl)cc2)C1)C1CCCC1 (configuration not stated) |  | -4.39% (inactive)
CC(C)c1nnc(NC(=O)C2CC(=O)N(CCc3ccc(F)cc3)C2)s1 (configuration not stated) |  | 7.52% (inactive)
CCOc1ccc(NC(=O)CN(C)C(=O)c2cccc(S(=O)(=O)N3CCCC3)c2)cc1OCC |  | 6.25% (inactive)
Cc1ccc(N=C2SCCCN2C(=O)c2cccc(N3C(=O)CCC3=O)c2)cc1Cl |  | -4.22% (inactive)
NNc1nnc(NN)c2ccccc12 |  | -1.76% (inactive)
CCc1ccc(C(=O)COC(=O)c2ccco2)cc1 |  | -1.65% (inactive)
COc1ccccc1OCc1nc2ccccc2s1 |  | -16.1% (inactive)
CCOc1ccccc1C(=O)NCCCn1ccnc1 |  | 4.33% (inactive)

SMILES | Potency | activity change, negative = growth inhibition
CSc1ncc(C(=O)NCCCc2ccccc2)c(C)n1 |  | -28.1% (inactive)
COc1ccccc1NC(=S)N1CCN(C(c2ccccc2)c2ccccc2)CC1 | 16.4 µM (active) | 
Cc1ccnc(NC(=O)c2ccc(Cl)c([N+](=O)[O-])c2)c1 |  | -10.8% (inactive)
CCn1c(O)c2ccc(C(=O)N=NC(=O)c3cccnc3)cc2c1O |  | -6.89% (inactive)
Cc1c(-c2cccc(NC(=O)C(C)(C)C)c2)nc2ncccn12 |  | -4.57% (inactive)
Cc1ccc(-n2c(SCC(=O)N/N=C/C=C/c3ccccc3[N+](=O)[O-])nc3ccccc3c2=O)cc1 |  | -19.7% (inactive)
CO/N=C(\C(=O)N[C@@H]1C(=O)N2C(C(=O)O)=CCS[C@H]12)c1csc(N)n1 |  | -3.74% (inactive)
Cc1cc(C)nc(N/N=C/c2ccncc2)n1 |  | 10.1% (inactive)
CCOC(=O)C(=CNc1cccc(C)n1)C(=O)OCC |  | -1.85% (inactive)
COc1ccc(NC(=O)C2CCCN(S(=O)(=O)c3cccc4nonc34)C2)cc1Cl (configuration not stated) |  | -7.61% (inactive)
Nc1ccccc1N | inactive and 4.86 µM (active) | 
COc1cc2nc(NCC(C)c3ccccc3)n3nc(-c4ccccc4)nc3c2cc1OC (configuration not stated) | 16.4 µM (active) | 
COC(=O)c1ccc(NC(=O)c2cc3c(CO)cnc(C)c3oc2=Nc2cccc(C(N)=O)c2)cc1 |  | 1.92% (inactive)
COc1cccc(NC(=O)c2csnn2)c1 |  | 2.54% (inactive)
CCOC(=O)C(Cc1ccccc1)NC(=O)CCc1c(C)nc2c(c(C)nn2-c2ccc(C)c(C)c2)c1C (configuration not stated) |  | -29.9% (inactive)
O=C1/C(=C\c2ccc([N+](=O)[O-])cc2)CS(=O)(=O)C/C1=C/c1ccc([N+](=O)[O-])cc1 | 0.0259 µM (active) | 
Cc1nc(N)[nH]c(=O)c1Oc1cccc(C(F)(F)F)c1 |  | -5.81% (inactive)
CC1CCCCC1NC(=O)CSc1nnc(-c2ccncc2)n1CCCN(C)C (configuration not stated) |  | 10.5% (inactive)
CC1(C)CC(=O)c2cc(C(=O)NCc3ccccc3)c(=O)[nH]c2C1 |  | -12.3% (inactive)
C=CCn1c(SCC(=O)NC)nnc1C12CC3CC(CC(C3)C1)C2 |  | -4.49% (inactive)
O=C(NC1Cc2ccccc2C1)c1cc(COc2cccc(C(F)(F)F)c2)on1 |  | -25.4% (inactive)
O=C(CN1C(=O)c2cccnc2Oc2ccc(Cl)cc21)NCCc1ccccc1 |  | -25.7% (inactive)
CC1CCN(c2ccc([N+](=O)[O-])cc2C(N)=O)CC1 |  | -6.2% (inactive)
Cc1[nH]c2ccc(C(=O)N3CCN(C)CC3)cc2c1C |  | 7.95% (inactive)
